# Screening results from PubChem.
# CYP2C19 activ: human CYP2C19 activators, primary screen, biochemical, luminescence. 96,000 tested, under 10 active. recombinant CYP2C19, luciferin-H EGE luminescence; hits give high values; 0 = fully inhibited enzyme, 1 = untreated enzyme. activation factor at 5 µM. Cytochrome P450 2C19 (Homo sapiens), P33261. AID 1025, 2008;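 active = activation factor of at least 2 at 5 µM in the primary screen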;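 also: 0 = wells with 2.5 mM tranylcypromine and 1 = vehicle-only wells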
# CYP2C19 inh: blockers of cytochrome P450 2C19 activity – biochemical, luminescence, ADME assay, primary screen | actives 21% (n = 96,000) | CYP2C19 Supersomes, luciferin-H EGE luminescence, 30 min | inhibition, % at 5 µM | AID 778, 2007 | P33261;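 active = CYP2C19 inhibition above a set limit at 5 µM in the primary screen, cut at about 50% in these data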;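 also: plate controls were negative control wells for no effect and 2.5 mM tranylcypromine positive control for full effect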
# CYP2C9 act: human CYP2C9 activators, primary screen, biochemical, luminescence; Cytochrome P450 2C9 (Homo sapiens), P11712; recombinant CYP2C9, luciferin-H conversion; hits give high values; factor 1 = untreated enzyme, 0 = blocked; actives 1.4% (n = 96,000); activation factor at 5 µM; AID 1024, 2008;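 active = activation factor of 2 or more for CYP2C9 at a 5 µM dose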;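 also: 0 = sulfaphenazole-blocked wells and 1 = vehicle-only wells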
# Target sequence (P11712 whole entry, looked up): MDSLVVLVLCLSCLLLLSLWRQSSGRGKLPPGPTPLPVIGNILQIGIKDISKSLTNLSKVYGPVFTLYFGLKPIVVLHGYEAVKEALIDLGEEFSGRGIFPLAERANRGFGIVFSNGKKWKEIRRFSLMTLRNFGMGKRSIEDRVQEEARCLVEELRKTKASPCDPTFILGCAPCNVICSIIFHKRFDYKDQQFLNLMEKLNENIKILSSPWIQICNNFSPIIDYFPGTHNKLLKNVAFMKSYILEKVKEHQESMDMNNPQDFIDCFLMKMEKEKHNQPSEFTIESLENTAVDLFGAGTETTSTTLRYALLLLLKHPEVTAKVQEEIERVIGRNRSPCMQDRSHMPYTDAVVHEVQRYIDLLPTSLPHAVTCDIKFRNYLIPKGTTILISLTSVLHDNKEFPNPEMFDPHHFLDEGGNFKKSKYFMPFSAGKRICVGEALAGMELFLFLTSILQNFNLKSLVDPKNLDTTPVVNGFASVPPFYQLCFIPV
# CYP2C9 inh: blockers of cytochrome P450 2C9 activity – biochemical, luminescence, ADME assay, primary screen; P11712; CYP2C9 Supersomes, luciferin-H conversion; inhibition, % at 5 µM; actives 20% (n = 96,000);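 active = blocking of liver enzyme CYP2C9 beyond about 50% at 5 µM, limit read from the data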
# sEH inh: soluble epoxide hydrolase inhibitors, primary screen, biochemical, human sEH | actives 0.34% (n = 91,000) | recombinant human sEH enzymatic activity assay | inhibition, % at 2 µM | AID 707, 2007; in the data active = inhibition above about 80%
# sEH activator: soluble epoxide hydrolase activators, primary screen, biochemical, human sEH; Bifunctional epoxide hydrolase 2 (Homo sapiens), P34913; purified human sEH enzymatic activity, activator screen; activation, % at 2 µM; actives 0.04% (n = 91,000); AID 717, 2007; in the data active = activation above about 37%
# The depositor's hits bear a star; / = not tested or not shown. Shown are actives, neighbours in structure and some others; about 27% of the full set was active somewhere.
SMILES,CYP2C19 activ,CYP2C19 inh,CYP2C9 act,CYP2C9 inh,sEH inh,sEH activator
Cc1ccc(Cl)cc1N1CCN(C(=O)C2CCN(S(=O)(=O)c3c(C)nn(C)c3C)CC2)CC1,0.6,35.2,1.8,-75.5,8.2,-5.5
Cc1ccc(-c2nc(-c3ccccc3)no2)cc1,0.3,66.4*,0.6,43.7,-2.3,1.4
CCOC(=O)CN1C(=O)C(O)(CC(=O)c2ccco2)c2ccccc21 (stereo unspecified),0.8,20.1,1.1,-9.2,-10.1,8.0
COc1ccc(-c2nnc(SC(C)C(=O)Nc3nccs3)n2-c2ccccc2)cc1OC (stereo unspecified),0.9,8.7,0.7,32.3,-1.5,-0.3
CCc1nc2sc3c(c2c(=O)n1NC(=O)CCl)CCCC3,0.8,20.3,0.2,75.8*,-2.6,2.7
Cc1ccc(-c2nc(-c3cccnc3)no2)cc1,0.2,76.0*,1,-2.2,-5.0,1.4
Cn1c(SCc2cccc(F)c2)nnc1-c1ccccn1,0.7,29.8,0.7,34.5,-1.5,0.7
Cc1ccc(S(=O)(=O)CCc2nc3ccccc3s2)cc1,/,/,/,/,4.4,-0.3
COc1cc(NC(=O)CN(c2ccc(C)cc2)S(=O)(=O)c2c(C)nn(C)c2C)cc(OC)c1,0.3,66.3*,0.5,53.7*,/,/
COc1ccc(CNC(=O)CCNS(=O)(=O)c2ccc(C)cc2)cc1,0.9,5.9,1.3,-30.9,-7.3,10.7
COC(=O)Nc1sc2c(c1C(=O)NCc1ccco1)CCCC2,1.1,-5.2,1,4.1,-1.9,4.1
Cc1cc(Cl)ccc1OCCCC(=O)N1CCCCC1,0,97.0*,1.3,-26.1,-20.2,19.4
CCN(CC)C(=O)c1cnn(-c2ccccc2)c1NC(=O)c1ccccc1F,/,/,/,/,12.9,-13.2
COC(=O)CSc1nnc(-c2ccccc2OC)o1,0.9,7.7,1.1,-5.0,-0.4,0.3
COC(=O)c1ccc2nc(C(F)(F)F)[nH]c2c1,0.7,34.5,0.6,44.6,-15.1,14.9
C=CCc1cccc(/C=N/n2cnnc2)c1O,0.3,66.3*,0.7,30.1,/,/
O=C(C1CCCCC1)N(Cc1nc2sc3c(c2c(=O)[nH]1)CCCC3)Cc1cccs1,0.7,30.4,0.4,61.6*,-12.3,11.4
O=C(c1ccc2c(c1)OCO2)N1CCN(c2ccc(Cl)cc2)CC1,0,97.3*,0.1,88.8*,5.0,-1.2
Cc1ccc2ccc(C(Nc3ccccn3)c3ccccc3)c(O)c2n1 (stereo unspecified),0.3,75.0*,0.1,94.1*,6.7,-7.4
OC12CCCCC1C(c1ccc3c(c1)OCO3)N(Cc1cccc(F)c1)CC2 (stereo unspecified),0.2,78.7*,0.2,79.0*,-7.6,7.8
CC(=O)C(C)Oc1ccc2c3c(c(=O)oc2c1)CCCC3 (stereo unspecified),0.8,17.8,0.8,18.2,7.5,-8.7
O=C(c1ccc(N2CCCC2=O)cc1)N1CCCCCC1,0.4,57.6*,1,1.2,/,/
CCc1ccc(NC(=O)CCn2c(=O)oc3ccccc32)cc1,0.8,23.5,0.4,57.6*,/,/
CCOc1ccc(N(CC(=O)Nc2ccc3c(c2)OCCO3)S(=O)(=O)c2c(C)noc2C)cc1,1,0.0,0.9,7.7,/,/
O=C(Nc1ccc2oc(-c3ccccc3)nc2c1)c1ccc2c(c1)OCCO2,0.5,53.0*,0.3,66.1*,29.7,-29.4
SMILES,CYP2C19 activ,CYP2C19 inh,CYP2C9 act,CYP2C9 inh,sEH inh,sEH activator
O=C(CN1CCc2ccccc2C1)c1cccs1,0.1,92.3*,0.8,24.1,-15.8,15.7
Cc1csc(=N)n1-c1ccc(Cl)cc1,0.7,29.8,0.8,21.6,-32.8,35.0
Brc1cccc(-c2nnc3sc(CN4CCCCC4)cn23)c1,0.6,36.7,0.5,50.4*,1.2,1.8
COc1ccc2nc(Nc3nc(C)c(CCC(C)C)c(=O)[nH]3)nc(C)c2c1,0.4,60.1*,0.4,57.5*,2.0,1.0
O=C(CSc1nnc(Cc2ccccc2)o1)NC1CC2CCC1C2 (stereo unspecified),0.5,51.9*,0.7,34.4,13.8,-10.4
CCCn1nnnc1SCC(=O)NCc1cccs1,0.3,72.8*,1.1,-5.8,4.0,-4.5
CC(=O)Nc1cccc(C(=O)N2CCN(Cc3ccccc3)CC2)c1,0,96.1*,0.9,12.8,-2.1,-0.3
COc1cc2c(C(=O)N3CCN(c4cccc(Cl)c4)CC3)cn(CC(C)C)c(=O)c2cc1OC,0.7,25.4,0.4,57.9*,-2.5,0.1
CC1CCc2sc3c(c2C1)c1ncnn1c(=O)n3CC(=O)c1ccc(Br)cc1 (stereo unspecified),/,/,/,/,1.8,3.8
COCC(=O)Nc1nnc(Cc2ccc(OC)cc2)s1,/,/,/,/,-0.9,4.2
Cc1ccc(-n2ncc(-c3nnc(SCC(=O)NC4CCCC4)o3)c2N)cc1C,0.9,11.9,0.6,39.9,/,/
CCOc1ccc(CNn2nnnc2N)cc1,1,4.5,1,1.9,4.3,-3.0
CCOc1ccc(N(CC(=O)NC2CCCC2)C(=O)CSc2nnc(COc3ccccc3)o2)cc1,0.6,41.6,0.4,57.8*,9.2,-11.0
O=C(Nc1cccc([N+](=O)[O-])c1)C12CC3CC(C1)CC(n1cnc([N+](=O)[O-])n1)(C3)C2,0.9,13.7,0.9,6.9,4.8,-2.3
O=C(NCC(c1cccs1)N1CCOCC1)c1cc2ccccc2o1 (stereo unspecified),0.3,74.6*,0.3,74.5*,/,/
CCn1c(NCc2cc(OC)ccc2OC)nc2ccccc21,0.2,78.3*,0.4,57.6*,-5.8,7.5
O=C(Cn1nnc(-c2ccccc2F)n1)NCCc1ccccc1,0.3,69.7*,0.7,33.4,2.4,-3.6
O=[N+]([O-])c1ccc(Oc2cccc(Br)c2)c2ccncc12,0.4,58.5*,0.8,16.0,-4.6,6.1
Cc1nnc(SCC(=O)NCc2ccc3c(c2)OCO3)s1,0.6,35.6,0.8,15.9,0.1,1.2
Cn1c(=O)c2cc(S(=O)(=O)NC(C(=O)NCc3ccccn3)c3ccccc3)ccc2n(C)c1=O (stereo unspecified),1,-2.9,1,1.7,/,/
COC(=O)c1cc(OC)c(OCc2cc(C(=O)OC)oc2C)c(OC)c1,0.5,52.5*,0.8,22.3,-2.3,0.3
COc1ccc(CN2CCN(C(=O)c3ccco3)CC2)cc1,0.9,12.9,1.2,-16.7,-10.1,8.0
CCOC(=O)c1[nH]c(C)c(C(=O)OCc2c(C)noc2C)c1C,0.7,33.2,0.3,65.1*,12.1,-9.2
COc1cccc(CC(=O)Nc2nccs2)c1,0.6,41.1,0.9,13.0,/,/
O=C(CC(c1ccccc1)c1ccccc1O)N1CCCC1 (stereo unspecified),0.6,35.3,1,3.2,11.4,-11.5
